Only some compounds are listed: those with a hit (about 1.4% of all), similar ones and a draw of the others.
CCHFV vOTU inh: blocks the CCHF virus ovarian tumor domain protease | CCHFV vOTU protease, Pep-AMC fluorescence | inhibition, % at 11.5 µM | 0.55% of 370,000 active | AID 651958; in the data active = inhibition above about 30%; note: 0% = vehicle wells with enzyme and 100% = no enzyme wells
SARS 3CLpro inh: SARS-CoV 3CLpro protease inhibition; recombinant SARS-CoV 3CLpro, quenched FRET peptide cleavage; inhibition, % at 6 µM; 0.14% of 290,000 active; in the data active = inhibition above about 12%
DUSP3 inh: blocks human VHR1 dual specificity phosphatase. P51452. recombinant VHR phosphatase, pNPP absorbance. inhibition, % at 13.3 µM. 0.52% of 290,000 active. AID 1654; in the data active = inhibition above about 50%
Target sequence (P51452 whole entry, looked up): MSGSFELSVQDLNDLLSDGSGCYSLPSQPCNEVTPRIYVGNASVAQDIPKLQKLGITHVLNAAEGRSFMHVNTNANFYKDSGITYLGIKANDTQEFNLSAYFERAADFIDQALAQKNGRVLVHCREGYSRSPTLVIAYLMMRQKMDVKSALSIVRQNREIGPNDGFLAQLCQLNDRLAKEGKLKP
MazEF act: MazEF (E. coli) toxin RNase activation; FAM/BHQ RNA-DNA oligo cleavage fluorescence, 5 h; 0.32% of 350,000 active; P0AE70; AID 504720; activation, % at 20 µM; in the data active = activation above about 50%
Target sequence (P0AE70 whole entry, looked up): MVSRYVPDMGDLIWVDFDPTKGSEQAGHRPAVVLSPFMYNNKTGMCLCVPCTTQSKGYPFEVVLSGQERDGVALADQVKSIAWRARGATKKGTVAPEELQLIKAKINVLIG
BJeLR viability: kills HRASV12-expressing BJeLR cells; BJeLR (HRASV12) viability, CellTiter-Glo ATP luminescence, 48 h; inhibition, % (concentration not given with the values); 0.17% of 300,000 active; AID 1554; in the data active = inhibition above about 50%
An asterisk follows results filed as active; . = no result shown; + = active, no number.

SMILES	CCHFV vOTU inh	SARS 3CLpro inh	DUSP3 inh	MazEF act	BJeLR viability
N#Cc1c(N)n[nH]c1CCCN	-24	-2	51*	-1	7
COc1cccc(OC)c1C(=O)NC(=S)Nc1cccc(NC(=O)c2ccco2)c1	-1	0	12	75*	-10
COC(=O)c1cc2c(-c3ccccc3)c(C)c3ccccn3c-2c1C(=O)OC	2	1	6	50*	7
CCCCN(C)C(=O)C1CCN(S(=O)(=O)c2ccc3[nH]c(=O)oc3c2)CC1	-1	.	.	.	.
O=C(O)c1ccc(N=Nc2c(O)[nH]c3ccc(Br)cc23)cc1	19	1	.	5	1
COC(=O)C[C@]1(C(=O)OC)CN(C#N)N(c2ccc(Cl)cc2)C12c1ccccc1-c1ccccc12	23	7	27	6	67*
CNC[C@@H](Cc1ccccc1)NC[C@@H](CC1CCCCC1)NCCCc1ccccc1	3	3	13	30	92*
Cc1ccc(Cl)cc1-n1c(SCC(=O)NCCC2=CCCCC2)nc2n[nH]c(C)c2c1=N	28	3	2	17	3
COc1ccccc1NC(=O)/C(=N/OCc1ccc(F)cc1)C(C)=O	3	4	14	75*	-10
Cc1nc2sc(C(=O)NCc3nccs3)c(N)c2c(C)c1Cl	-11	.	.	.	.
O=C(NCc1cccc(C(F)(F)F)c1)c1c[nH]c(=O)s1	4	.	.	.	.
CCN(CC)c1ccc(C=NNC(=O)c2cc(-c3ccc(C)c(C)c3)n[nH]2)c(O)c1	-23	.	.	.	.
Cc1ccc(CN2CCCCC(NC(=O)Nc3ccccc3F)C2=O)cc1 (stereo not drawn)	-1	.	.	.	.
Cc1cc(N2CCN(c3cccc(C)c3C)CC2)nc(-c2ccccc2)n1	8	0	53*	1	-1
N#Cc1ccc(COC(=O)c2cccnc2Cl)cc1	-2	-1	59*	6	5
CCOC(=O)CNC(=O)CNC(=O)c1ccc(OCC(C)C)cc1	8	-5	53*	-3	6
COP(=O)(O)[C@@H](CC(C)C)NC(=O)OCc1ccccc1	12	.	.	.	.
O=C(OC12CCCN(C1)/C(=C/c1cccc(Cl)c1)C2)c1ccc(Cl)cc1 (stereo not drawn)	10	.	.	.	.
Cc1ccc(C2C(C#N)=C(N)Oc3cc(N)ccc32)cc1 (stereo not drawn)	3	4	24	13	4
COCCNC(=S)N(CCc1c(C)[nH]c2ccc(OC)cc12)Cc1ccco1	-13	-4	57*	7	-2
COCc1[nH]nc2c1C(c1cc(OC)c(O)c(OC)c1)C(C#N)=C(N)O2 (stereo not drawn)	-1	4	1	195*	-10
CCc1cc(C(=O)N2CCCC(CCC(=O)N3CCN(c4ccccn4)CC3)C2)no1 (stereo not drawn)	21	1	11	7	-11
CN(/N=C/c1ccc(N(C)C)cc1)C1=NS(=O)(=O)c2ccccc21	1	3	2	+	31
CC(=O)Nc1cccc(C(=O)/C=C/c2ccc(N(C)C)cc2)c1	10	-1	-4	145*	4
O=C(Nc1sc2c(c1C(=O)O)CCC2)c1ccccc1	8	0	52*	3	2
SMILES	CCHFV vOTU inh	SARS 3CLpro inh	DUSP3 inh	MazEF act	BJeLR viability
COc1ccc(N=C(N)NC(=O)OCc2ccccc2)cc1	-7	.	.	.	.
O=C(NC1CC2CCCC(C1)N2Cc1ccccc1)c1cccc(F)c1 (stereo not drawn)	-14	-1	56*	18	-5
CCc1nc2c(OCCOC)cccn2c1N(C)C(=O)c1ccc(C)cc1	-1	.	.	.	.
CN(C)c1cc(-c2ccc([N+](=O)[O-])cc2)oc(=O)c1Cl	-2	1	-10	54*	4
COc1cc(C(=O)C(=O)c2cc(OC)c(O)c(OC)c2)cc(OC)c1O	-15	-3	53*	-3	4
O=c1[nH]c2cc3c(cc2cc1CN(CC1CCCO1)S(=O)(=O)c1ccc(Cl)cc1)OCCO3 (stereo not drawn)	-1	-4	-1	-11	-10
Cc1ccccc1CNS(=O)(=O)c1csc(C(N)=O)c1	1	3	56*	-15	-8
CCCN1CCS(=O)(=O)N(Cc2cn(Cc3ccccc3)nn2)C(C(=O)OC)C1 (stereo not drawn)	6	.	.	.	.
O=C(NCC1CCCO1)C1CCCN(S(=O)(=O)c2ccc(F)cc2)C1 (stereo not drawn)	18	8	26	-1	3
CCc1ccc(OCC(=O)OCC(=O)NC2CCCC(C)C2C)cc1 (stereo not drawn)	10	.	.	-2	.
CC(C)CNS(=O)(=O)/C=C/c1ccccc1CCNC(=O)OC(C)(C)C	9	.	.	.	.
